Screening data deposited in PubChem BioAssay by Sanford-Burnham Center for Chemical Genomics.
PPC-1+TRAIL kill – compounds killing PPC-1 cancer cells with TRAIL present, primary screen, TRAIL potentiator project, ATPLite luminescence, uHTS; PPC-1 cells + TRAIL, ATPLite viability luminescence; cell killing (% activity), % at 4 µM or 5 µM; 220,000 compounds, 0.41% hits; AID 1443, 2008;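 active means cell killing above 50% in the first pass at 4 µM, then a duplicate retest at 5 µM averaging 50% or more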;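 further: plate controls were cells with TRAIL plus DMSO for no effect and medium-only wells lacking cells for full effect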
SENP7 block – SENP7 protease inhibitors, primary screen, biochemical, luminescence, uHTS; Sentrin-specific protease 7 (Homo sapiens), Q9BQF6; recombinant SENP7, Z-RLRGG-aminoluciferin luminescence, 40 min; inhibition, % at 5 µM; 330,000 compounds, 1.5% hits; AID 434973, 2010;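 active means inhibition above about 50% at the single test dose, limit read from the data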;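 further: plate controls were DMSO with enzyme for no effect and no enzyme buffer wells for full effect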
Target sequence (Q9BQF6 706-1050 limits assumed): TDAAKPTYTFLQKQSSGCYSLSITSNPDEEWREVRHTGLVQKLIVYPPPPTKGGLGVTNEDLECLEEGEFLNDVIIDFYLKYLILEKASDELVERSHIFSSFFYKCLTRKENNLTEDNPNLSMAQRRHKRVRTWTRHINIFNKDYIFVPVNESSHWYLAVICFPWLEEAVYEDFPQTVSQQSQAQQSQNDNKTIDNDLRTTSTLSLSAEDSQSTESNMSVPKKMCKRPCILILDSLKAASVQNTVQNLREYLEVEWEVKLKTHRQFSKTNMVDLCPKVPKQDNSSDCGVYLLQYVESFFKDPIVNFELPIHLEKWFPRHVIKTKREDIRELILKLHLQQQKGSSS
SENP8 block-1 – SENP8 protease inhibitors, primary screen, biochemical, luminescence. purified SENP8, Z-RLRGG-aminoluciferin cleavage. Sentrin-specific protease 8 (Homo sapiens), Q96LD8. inhibition, % at 10 µM. 330,000 compounds, 1.2% hits. AID 2540, 2010; in the data active means inhibition above about 50%
Target sequence (Q96LD8 whole entry, looked up): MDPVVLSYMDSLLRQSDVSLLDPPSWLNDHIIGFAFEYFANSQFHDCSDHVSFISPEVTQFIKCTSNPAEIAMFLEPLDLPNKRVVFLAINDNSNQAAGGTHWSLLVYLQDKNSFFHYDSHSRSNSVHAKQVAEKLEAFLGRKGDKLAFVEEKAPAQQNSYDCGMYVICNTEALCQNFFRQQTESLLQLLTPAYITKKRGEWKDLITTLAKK
SENP8 block-2 – human SENP8 protease inhibitors, primary screen, biochemical, fluorescence, Nedd8 protein substrate, uHTS. Sentrin-specific protease 8 (Homo sapiens), Q96LD8. inhibition, % at 20 µM. recombinant SENP8. AID 602440, 2012. 360,000 compounds, 0.64% hits; in the data active means inhibition mostly above about 40%, no sharp cut-off; inactive means mostly below about 27%
C8 TRAIL sens – viability loss with TRAIL in NB7+C8 cells, primary screen, TRAIL sensitizer project, cell-based, ATPlite luminescence; inhibition (viability loss, TRAIL sensitization), % at 10 µM; 360,000 compounds, 1% hits;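 active means compounds causing at least 50% loss of cell viability in the single-dose screen, relative to plate controls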
SENP6 inh – SENP6 protease inhibitors, primary screen, biochemical, luminescence, uHTS; inhibition, % at 10 µM; Sentrin-specific protease 6 (Homo sapiens), Q9GZR1; Recombinant SENP6 catalytic domain, aminoluciferin luminescence; AID 2599, 2010; 330,000 compounds, 1.8% hits;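 active means inhibition above about 50% at the single tested dose, limit read from the data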;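 further: plate controls were DMSO wells with enzyme for no effect and DMSO wells lacking enzyme for full effect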
* marks the source's active call; other numbers are inactive results; . = no result given. Rows were chosen to be rich in hits. Some 3% of all compounds tested hit in one or more screens of this group.

SMILES	PPC-1+TRAIL kill	SENP7 block	SENP8 block-1	SENP8 block-2	C8 TRAIL sens	SENP6 inh
COc1cccc(NC(=O)/C=C/c2ccc([N+](=O)[O-])cc2)c1	9.2	38.2	50.6*	11.3	2.9	74.7*
O=C(Nc1ccc([N+](=O)[O-])cn1)c1ccc2c(c1)OCO2	-7.3	67.4*	-14.2	8.7	5.0	24.3
CCN(CC)c1ccc(C(=C2C=CC(=[N+](CC)CC)C=C2)c2ccccc2)cc1	.	.	.	2.1	89.4*	.
C/C(=N\NC(=O)c1cccc(N/N=C(\C)c2ccco2)c1)c1ccco1	-2.4	.	.	-1.1	-3.9	.
Clc1ccc(-n2ncc3c(N4CCCC4)ncnc32)cc1	48.9	1.6	7.7	9.4	55.2*	46.7
C#CCSc1nnc(-c2ccc(C)cc2)o1	17.2	19.2	-2.7	28.8	90.1*	27.9
COc1cc(C(=O)Oc2ccccc2/C=N/NC(=O)c2ccc(C)cc2)cc(OC)c1OC	46.8	7.7	-2.2	26.3	50.1*	-6.2
Cc1ccc2nc(Cl)c3nnnn3c2c1	18.2	7.6	1.0	-69.8	61.5*	-9.3
CC(O)[C@H]1CNCCN1CC1(c2ccccc2)CC1 (some centres undefined)	.	0.4	5.7	2.9	10.9	11.3
CC1(C)CN=C(N(Cc2ccccc2)C(=O)Nc2ccccc2)S1	22.6	-6.2	-9.0	0.8	8.5	-0.5
CNC(=O)COC(=O)c1ccccc1C(=O)c1ccc(Cl)c([N+](=O)[O-])c1	2.5	.	.	9.6	9.3	.
CCOC(=O)/C=C(\C)Sc1cc(O)c2ccccc2c1O	34.8	.	.	48.5*	72.5*	.
O=C(CSc1nc(-c2ccccc2)ns1)N1CCOCC1	19.4	-0.7	-5.0	10.3	15.7	-20.4
CCOC(=O)n1c2ccccc2c(=O)n1CCO	.	.	.	3.7	1.1	.
CC(=O)Nc1ccc(S(=O)(=O)N2CCN(c3cnn(C)c(=O)c3Cl)CC2)cc1	5.2	-8.7	-6.3	6.0	-12.8	-19.2
N/C(=N\OC(=O)COc1ccc(Cl)cc1Cl)c1ccccn1	41.1	90.5*	86.9*	7.5	54.3*	73.1*
Cc1ccc(S(=O)(=O)n2ccc3c(OCCOCCNCc4ccc(F)cc4)cccc32)cc1	.	-1.7	-5.6	22.8	52.5*	-13.3
CC1OC2CC(=O)OC2C2=C1C(=O)c1c(O)cccc1C2=O (centres undefined)	.	.	.	99.1*	93.7*	.
COc1cc(-c2cc(=O)c3ccccc3o2)ccc1O	-22.7	-0.6	-3.5	12.5	8.7	2.0
CC1=NN(c2nc(N)nc(/C(C#N)=C/c3ccc([N+](=O)[O-])o3)n2)C(C)(C)C1	.	.	.	-13.9	79.5*	.
COc1ccc(-c2cc3nc(C)cc(N)n3n2)cc1	81.2*	97.0*	95.3*	-178.8	84.1*	95.7*
CCOc1ncccc1C(=O)N(CC)CC(=O)NCc1ccc(Cl)cc1	.	-2.1	7.0	12.1	-3.0	10.0
Cc1ccc2oc(NC3=NC4(CCCC4)C4=C(CCCC4=O)N3)nc2c1	.	.	.	-317.9	-1.8	.
N/C(=N\OC(=O)c1cccc(Cn2cc(C(F)(F)F)ccc2=O)c1)c1ccccc1	15.6	11.6	-9.2	-4.9	36.4	-18.2
COc1cc(NC(=O)CCN2CCN(c3ccccc3OC)CC2)cc(OC)c1	.	.	.	24.5	-2.9	.
SMILES	PPC-1+TRAIL kill	SENP7 block	SENP8 block-1	SENP8 block-2	C8 TRAIL sens	SENP6 inh
O=C(Nc1cccc(-c2ccc(N3CCOCC3)nn2)c1)c1ccc(F)cc1F	.	33.9	1.2	-14.9	51.2*	25.2
COc1cc2nc(N3CCNCC3)nc(N)c2cc1OC	22.9	-5.2	-6.7	-283.2	53.4*	-7.2
O=C(NC(=S)Nc1ccccc1Br)c1ccc2c(c1)OCO2	.	-0.7	-7.2	4.5	-0.9	-0.5
COc1ccc2c(c1)OC/C(=C/c1cccs1)C2=O	29.7	96.1*	88.8*	-5.8	40.6	93.8*
O=C(O)c1ccc(S(=O)(=O)/N=C2\C=C(Nc3ccccc3F)C(=O)c3ccccc32)cc1	.	65.0*	96.1*	88.3*	49.6	97.9*
Cc1cc(O)c2c(c1O)C(=O)[C@]13C(=C2O)C(=O)[C@@H]2[C@@H](O)[C@H]1[C@@H]1[C@H](O)[C@H]3C(=O)C3=C(O)c4c(O)cc(C)c(O)c4C(=O)[C@]312	.	8.8	35.4	19.8*	48.1*	39.8
CC(=O)Nc1ccc(N(CC(=O)NC2CCCCC2)C(=O)Cn2nnc(-c3ccccc3)n2)cc1	.	3.4	2.8	3.1	-11.0	11.2
COc1ccc(C2C(C(=O)N3CCN(c4ccccc4F)CC3)c3ccccc3C(=O)N2C)cc1 (centres undefined)	4.8	-7.2	-7.9	6.5	66.9*	0.2
COc1ccc(C(=O)N/N=C(/C)c2cccc(NC(=O)c3ccccc3F)c2)cc1	.	0.7	-5.2	9.2	59.3*	-0.3
COc1ccccc1NC(=O)Nc1nc(C(N)CC(C)C)cs1 (centres undefined)	.	.	.	22.4	1.9	.
NCCC1CCCC(CCN)N1 (centres undefined)	.	5.9	-0.4	4.6	1.0	-10.3
CSc1nnc(CCCCCCCCc2nnc(SC)o2)o1	8.6	4.3	-6.0	2.9	-2.7	2.0
O=C(Nc1ccccc1)Nc1nc(-c2ccccc2)cs1	3.3	-6.8	5.2	17.5	1.6	-6.4
Cc1cc(C)cc(NS(=O)(=O)c2ccc3[nH]cc(C(=O)NCc4ccco4)c(=O)c3c2)c1	19.1	4.8	4.7	-100.9	83.8*	3.3
O=C1C=C(O)c2c(O)cc(O)c(O)c2C1=O	.	3.5	4.9	46.8*	14.2	4.5
Nc1ccc2c(c1)C/C(=C/c1ccco1)C2=O	3.6	-8.3	-3.5	-387.2	41.3	-39.9
Cc1c(N2C(=O)c3ccccc3C2(O)c2ccccc2)c(=O)n(-c2ccccc2)n1C (centres undefined)	-1.9	-1.2	-2.3	4.6	-23.1	94.6*
COc1ccc(S(=O)(=O)c2ccc(O)cc2)cc1	9.8	-2.1	-1.4	7.8	-25.9	-19.5
O=C(COC(=O)c1ccccn1)c1cccc(Br)c1	.	-16.1	-22.0	-0.7	-9.4	-1.5
CC(OC(=O)CCN=C1NS(=O)(=O)c2ccccc21)C(=O)c1ccccc1 (centres undefined)	.	0.9	-7.4	8.2	3.9	1.8
COC(=O)c1ccccc1NC(=O)C12CC3CC(C1)CC(n1cnc(Cl)n1)(C3)C2	15.9	5.7	10.2	-6.4	-3.1	22.0
CC(C)(C)N(Cc1ccccc1)C(=O)COC(=O)CSc1ccc([N+](=O)[O-])cc1	.	-2.0	3.7	7.7	-4.6	5.2
COc1ccc(/C=N/Nc2cc(OC)ncn2)cc1	44.7	.	.	9.6	60.8*	.
COC1=C(Br)C(=O)c2nc(C)ccc2C1=O	.	.	.	86.0*	0.2	.
